Drawing on PubChem BioAssay AID485273 (Sanford-Burnham Center for Chemical Genomics, 2010), this text covers inhibition for 58 compounds.

Out of some 330,000 compounds screened, about 1,500 (0.45%) were called active. This excerpt belongs to a sample that is enriched for actives. Unmarked numbers belong to inactive results. Rule as the data show it: active = inhibition above about 45% (passing the limit was not always enough); inconclusive = no clear call, values can overlap the other calls.

The target in the experiment is Ubiquitin-conjugating enzyme E2 N (Homo sapiens) (UniProt P61088). As to the kind of experiment: blockers of UBC13 ubiquitin chain synthesis – biochemical, TR-FRET, uHTS, primary screen (AID 485273). The settings on record: UBC13 polyubiquitin chain formation, at 20 µM, hits give high values. A general note: TR-FRET usually uses a lanthanide donor and a delayed reading to cut background.
Ubiquitin-conjugating enzyme E2 N (Homo sapiens), sequence (P61088 whole entry, looked up): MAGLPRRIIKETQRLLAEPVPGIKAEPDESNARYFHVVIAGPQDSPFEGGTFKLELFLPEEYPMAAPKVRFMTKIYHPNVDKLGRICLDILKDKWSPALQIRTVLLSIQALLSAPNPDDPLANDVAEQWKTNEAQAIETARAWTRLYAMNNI
In the case of `CC1(C)CC(=O)C(C2=NC(C)(C)Cc3ccccc32)=C(O)C1`, the inhibition was -11%. Turning to `C=CCNC(=O)/C(=C\c1cccc([N+](=O)[O-])c1)NC(=O)c1ccccc1`, the inhibition is 5.9%. `O=C(CSc1n[nH]c(-c2cccnc2)n1)Nc1ccnc2ccccc12`: the inhibition was 21.1%. Turning to `O=C(NCC(=O)N(Cc1cccs1)C(C(=O)NC1CCCCC1)c1ccco1)c1cccs1` (stereo not drawn), the inhibition is -5.1%. `CCN(CC(=O)NCc1cccs1)C(=O)c1ccc(OC)c(S(=O)(=O)N2CCOCC2)c1`: the inhibition is -0.3%. The value for `CC1(C)Cc2ccccc2-c2nc(CN3CCOCC3)[nH]c(=O)c21` was -5.3%; that for `CCOC(=O)[C@@H]1[C@H]2COc3cc(OC)ccc3[C@@H]2N2C(=O)N(c3cccc(C)c3)C(=O)[C@@]12C` was -7.1%. To `C=CCn1c(Oc2ccc(C(=O)OC)cc2)nc2c1c(=O)n(C)c(=O)n2C` belongs -13%; to `CN(C)CCNC(=O)/C(=C/c1cccc([N+](=O)[O-])c1)NC(=O)c1ccccc1`, 11.7%; to `CCOC(=O)c1ccc(NC(=O)c2nc[nH]c2C(=O)NCc2ccccc2)cc1`, 65% (active).

With `O=C(CCCOc1ccccc1)NCc1ccco1`, the inhibition was 6.4%.

As for `CN(C)c1nc(-c2cccnc2)nc(-c2ccc(Cl)cc2)c1C#N`, the inhibition was -0.5%. To `S=C(c1ccc(-c2ccccc2)o1)N1CCCCC1` belongs -13.9%. To `CCCCNC(=S)N/N=C1\CCCCc2ccccc21` belongs 0.6%. To `CCOc1ccc(/C=N/NC(N)=S)cc1` belongs -0.6%.

As for `COC(=O)c1cc(-c2cccs2)nc2ccccc12`, the inhibition is 45.2% (active).

Consider `C#CCOCCOCCOCCNc1nc(N2CCN(C(=O)CCCCCCCCCCNC(=O)[C@H]([C@@H](C)CC)n3cc(CCCCN=C(N)N)nn3)CC2)nc(N2CCN(C(=O)CCCCCCCCCCNC(=O)[C@H](CO)n3cc(CCCSC)nn3)CC2)n1`, for which the inhibition is 121% (active). The value for `O=C(CN1CCSCC1)N/N=C/c1ccc(Cl)cc1` was -14.1%; that for `Cc1cc(C)n(CC(O)COc2ccc(C(C)(C)C)cc2)n1` (stereo not drawn) was -14.2%. Consider `CCCCC(=O)Nc1ccc(C(=O)Nc2cc(C(F)(F)F)ccc2Cl)cc1`, for which the inhibition was -15%. For `COc1cccc(NC(=O)CN(C)C(=O)c2cc(C3CC3)nn2-c2ccccc2)c1`, the inhibition is -2.2%. To `Cc1ccccc1OCC(O)CN1CCN(c2ccccn2)CC1` (stereo not drawn) belongs 0.6%; to `O=C(NCCc1ccc(F)cc1)c1ccc2nccnc2c1`, -9.4%.

As for `COc1ccc(C)cc1S(=O)(=O)N(CC(=O)Nc1cccc([N+](=O)[O-])c1)c1ccc(C)cc1`, the inhibition is -5.5%.

As for `CCOc1ccc(-n2c(N)c(C(=O)NCC3CCCO3)sc2=S)cc1` (stereo not drawn), the inhibition was 3.2%. The value for `O=C(NCC(=O)N(c1ccccc1)C(C(=O)NCC1CCCO1)c1ccccc1)c1cccs1` (stereo not drawn) was -2.5%; that for `O=c1c2c(ncn1Cc1ccccc1)nc1n2CCC1` was 1.8%. To `CCc1ccc(NC(=O)N[C@H](C(=O)O)C(C)CC)cc1` (stereo partly drawn) belongs 10%; to `CSCCC(NC(=O)c1ccc(Cl)cc1Cl)C(=O)NNC(=O)c1csc(N2CCOCC2)n1` (stereo not drawn), 58.4% (active); to `O=C(COc1ccc(Br)cc1F)NCC1(N2CCCCC2)CCCCC1`, -5.1%. The value for `CN(C)CCN(C(=O)CN1C(=O)c2ccccc2C1=O)c1nc2cc3c(cc2s1)OCCO3` was 6.7%.

As for `Cc1c(CN2CCC(CO)(CCOc3ccccc3)CC2)[nH]c2ccc(Cl)cc12`, the inhibition was 72.1% (active).

As for `C[C@@H](CN1CCC[C@H]1CN1C(N)=NC[C@@H]1Cc1ccccc1)N1C[C@@H](Cc2ccccc2)N(CCCC2CCCC2)C1=N`, the inhibition was 62.2% (active). The value for `C#CCOCCOCCOCCNc1nc(N2CCN(C(=O)[C@H](CCC(=O)O)n3cc(CN)nn3)CC2)nc(N2CCN(C(=O)[C@H](CCC(=O)O)n3cc(CN)nn3)CC2)n1` was 2.2%. For the compound `CN(C)CCCN(C(=O)c1ccc(S(=O)(=O)N2CCCc3ccccc32)cc1)c1nc2ccc(F)cc2s1`, the inhibition is 37.2%.

Regarding `COc1cc(/C=N/NC(=O)CNC(=O)c2ccncc2)ccc1OC(C)=O`, the inhibition was -6.5%. Regarding `O=S(=O)(c1ccc(NC(=S)NN=C(C2CC2)C2CC2)cc1)N1CCOCC1`, the inhibition is 45.9% (active).

For `CCOC(=O)c1ccccc1NC(=O)COC(=O)C(Cc1c[nH]c2ccccc12)NC(C)=O` (stereo not drawn), the inhibition was 3.4%. As to `Oc1ccccc1-c1cc(-c2ccc(Cl)cc2)n[nH]1`, the inhibition is 14.2%. Turning to `CCn1c(SCc2cc(=O)n3ccsc3n2)nc2ccccc21`, the inhibition is 3%. The value for `CCCNC(=O)NC(=O)COC(=O)CC(NC(N)=O)c1ccc(Cl)cc1` (stereo not drawn) was 1%; that for `COC(=O)c1ccc(CSc2ccc3nnc(-c4ccccc4)n3n2)o1` was 14.2%. The value for `CCOC(=O)c1c(S(=O)(=O)Nc2cccc(Cl)c2)c(C)n(C)c1C` was -2.9%; that for `Cc1ccc(C(=O)N/C(=C/c2ccc(-c3cccc([N+](=O)[O-])c3)o2)C(=O)NCCCN(C)C)cc1` was 57% (active).

In the case of `Cc1ccc(C)c(NC(=O)C(c2ccccc2)N2CCN(CC(=O)NC3CC3)CC2)c1` (stereo not drawn), the inhibition was 2.6%. To `CCCOc1ccc(Cl)cc1Nc1nc(NCCO)nc(N2CCCC2)n1` belongs 60.4% (active); to `O=S(=O)(Cc1cc(Sc2ccccc2)nc(-c2ccccc2)n1)c1ccccc1`, -3.4%; to `CN(C(=O)CSc1nnc(-c2ccc(C(C)(C)C)cc2)n1C)C1CCS(=O)(=O)C1` (stereo not drawn), -4.3%. To `Cc1nc(N2CCN(c3ccccn3)CC2)c2c(C)c(C(=O)Nc3ccc(F)cc3)sc2n1` belongs 47.4% (active); to `Cc1cccc(Nc2nc(NCCO)nc(N3CCCC3)n2)c1`, 11.1%; to `COc1ccc(-n2nc(C(=O)Nc3cc(OC)c(OC)c(OC)c3)c3ccccc3c2=O)c(OC)c1`, 21.2%. The value for `O=C(CCN1C(=O)C2CCCCC2C1=O)Nc1ccc(OC(F)F)cc1` (stereo not drawn) was 1.3%; that for `OCCCNc1nccc(-c2cc(Nc3cccc(Cl)c3)ncn2)n1` was 35.7%. For `O=C(Nc1ccon1)c1nc[nH]c1C(=O)NCc1ccccc1`, the inhibition is -4.8%. To `COc1ccc(S(=O)(=O)NNC(=O)Nc2ccc(C)cc2)c(OC)c1` belongs -8.1%; to `Cc1ccc(Nc2nc(N)nc(CN3CCN(Cc4ccccc4)CC3)n2)cc1Cl`, 8.9%; to `CCN(CC)CCC(c1cc(OC)c(OC)c(OC)c1)c1c(OC)cc(OC)c2c(-c3ccccc3)cc(=O)oc12` (stereo not drawn), 50.2% (active).

Turning to `Cc1cccc(CNS(=O)(=O)c2ccc(-c3cnc(C4CC4)o3)cc2)c1`, the inhibition was -0.4%.

What is called inhibition is the drop in the measured response relative to a control, in per cent.
